Laboratory results: PubChem BioAssay AID1159580 (chemical genetic matrix, 2015)
Hit rate of the full screen: of about 5,500 compounds, about 2,000 (36%) were called active. Another 18% or so got no clear call; they are omitted. Cut-off read from the data, not from the text of the source: active = normalized growth mostly below about 0.91 (no sharp cut-off); inconclusive = no clear call, values can overlap the other calls; inactive = mostly above about 0.92. Some of the results follow.

Assay: chemical genetic growth profiling, strain panel (AID 1159580);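 note: tested at 20 µM; growth read once vehicle control cultures reached saturation at 30 °C; 1 = growth at the plate median or of vehicle wells; lower values mean less growth of the strain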
Details: growth OD

Measured: normalized growth

COc1ccc2c(c1)[nH]c1c(C)nccc12
inactive: S. cerevisiae deletion strains, locus YJR075W, strain HOC1, hits give low values 1.02 | S. cerevisiae deletion strains, locus YKL009W, strain mrt4, hits give low values 0.954 | S. cerevisiae deletion strains, locus YKL068W, hits give low values 0.978 | S. cerevisiae deletion strains, locus YKL085W, strain MDH1 (second series), hits give low values 0.979 | S. cerevisiae deletion strains, locus YKL085W, strain MDH1, hits give low values 0.979 | S. cerevisiae deletion strains, locus YKL160W, strain elf1, hits give low values 0.996 | S. cerevisiae deletion strains, locus YKL190W, strain CNB1, hits give low values 1.01 | S. cerevisiae deletion strains, locus YKR001C, strain vps1, hits give low values 0.962 | S. cerevisiae deletion strains, locus YKR026C, strain gcn3, hits give low values 0.978 | S. cerevisiae deletion strains, locus YKR091W, strain srl3, hits give low values 0.996 | S. cerevisiae deletion strains, locus YLL001W, strain dnm1, hits give low values 0.987 | S. cerevisiae deletion strains, locus YLL026W, hits give low values 0.993 | S. cerevisiae deletion strains, locus YLL041C, strain sdh2, hits give low values 0.993 | S. cerevisiae deletion strains, locus YLR027C, strain aat2, hits give low values 0.992 | S. cerevisiae deletion strains, locus YLR039C, strain RIC1, hits give low values 1.22 | S. cerevisiae deletion strains, locus YLR058C, strain SHM2, hits give low values 1.01 | S. cerevisiae deletion strains, locus YLR102C, strain apc9, hits give low values 0.981 | S. cerevisiae deletion strains, locus YLR113W, strain HOG1, hits give low values 1 | S. cerevisiae deletion strains, locus YLR221C, strain rsa3, hits give low values 0.995 | S. cerevisiae deletion strains, locus YLR258W, strain gsy2, hits give low values 0.995 | S. cerevisiae deletion strains, locus YLR262C, strain YPT6 (second series), hits give low values 1.03 | S. cerevisiae deletion strains, locus YLR262C, strain YPT6, hits give low values 1.21 | S. cerevisiae deletion strains, locus YLR268W, strain sec22, hits give low values 1 | S. cerevisiae deletion strains, locus YLR320W, strain mms22, hits give low values 1 | S. cerevisiae deletion strains, locus YLR330W, strain CHS5, hits give low values 0.997 | S. cerevisiae deletion strains, locus YLR342W, strain FKS1 (second series), hits give low values 1.02 | S. cerevisiae deletion strains, locus YLR342W, strain FKS1, hits give low values 1 | S. cerevisiae deletion strains, locus YLR357W, strain rsc2, hits give low values 0.978 | S. cerevisiae deletion strains, locus YLR370C, strain arc18, hits give low values 1 | S. cerevisiae deletion strains, locus YLR371W, strain rom2, hits give low values 0.979 | S. cerevisiae deletion strains, locus YLR384C, strain iki3, hits give low values 0.999 | S. cerevisiae deletion strains, locus YLR418C, strain cdc73, hits give low values 1.03 | S. cerevisiae deletion strains, locus YML016C, strain PPZ1, hits give low values 1.01 | S. cerevisiae deletion strains, locus YML032C, strain rad52, hits give low values 0.926 | S. cerevisiae deletion strains, locus YML120C, strain ndi1, hits give low values 1 | S. cerevisiae deletion strains, locus YML124C, strain tub3, hits give low values 0.982 | S. cerevisiae deletion strains, locus YMR058W, strain fet3, hits give low values 0.983 | S. cerevisiae deletion strains, locus YMR078C, strain ctf18, hits give low values 0.976 | S. cerevisiae deletion strains, locus YMR125W, strain sto1, hits give low values 0.975 | S. cerevisiae deletion strains, locus YMR129W, hits give low values 0.988 | S. cerevisiae deletion strains, locus YMR205C, strain PFK2, hits give low values 0.999 | S. cerevisiae deletion strains, locus YMR223W, strain ubp8, hits give low values 0.962 | S. cerevisiae deletion strains, locus YMR231W, strain pep5, hits give low values 1.01 | S. cerevisiae deletion strains, locus YMR263W, strain SAP30, hits give low values 1.01 | S. cerevisiae deletion strains, locus YMR307W, strain GAS1, hits give low values 1.12 | S. cerevisiae deletion strains, locus YNL067W, strain RPL9B, hits give low values 0.971 | S. cerevisiae deletion strains, locus YNL071W, strain lat1, hits give low values 0.991 | S. cerevisiae deletion strains, locus YNL128W, strain TEP1, hits give low values 1.03 | S. cerevisiae deletion strains, locus YNL153C, strain GIM3, hits give low values 1.02 | S. cerevisiae deletion strains, locus YNL183C, strain NPR1, hits give low values 0.982 | S. cerevisiae deletion strains, locus YNL209W, strain ssb2, hits give low values 0.996 | S. cerevisiae deletion strains, locus YNL233W, strain BNI4, hits give low values 1.01 | S. cerevisiae deletion strains, locus YNL248C, strain rpa49, hits give low values 0.966 | S. cerevisiae deletion strains, locus YNL250W, strain rad50, hits give low values 0.986 | S. cerevisiae deletion strains, locus YNL271C, strain bni1, hits give low values 0.991 | S. cerevisiae deletion strains, locus YNL298W, strain CLA4, hits give low values 0.968 | S. cerevisiae deletion strains, locus YNL307C, strain MCK1, hits give low values 0.967 | S. cerevisiae deletion strains, locus YNL322C, strain KRE1 (second series), hits give low values 1 | S. cerevisiae deletion strains, locus YNL322C, strain KRE1, hits give low values 1.01 | S. cerevisiae deletion strains, locus YNR049C, strain mso1, hits give low values 0.997 | S. cerevisiae deletion strains, locus YNR052C, strain pop2, hits give low values 0.961 | S. cerevisiae deletion strains, locus YOL006C, strain TOP1, hits give low values 0.963 | S. cerevisiae deletion strains, locus YOL012C, strain htz1 1.03 | S. cerevisiae deletion strains, locus YOL147C, strain pex11, hits give low values 0.984 | S. cerevisiae deletion strains, locus YOR001W, strain rrp6, hits give low values 1.02 | S. cerevisiae deletion strains, locus YOR061W, strain CKA2, hits give low values 1.04 | S. cerevisiae deletion strains, locus YOR069W, strain VPS5, hits give low values 1 | S. cerevisiae deletion strains, locus YOR070C, strain gyp1, hits give low values 0.995 | S. cerevisiae deletion strains, locus YOR080W, strain dia2, hits give low values 1.01 | S. cerevisiae deletion strains, locus YOR083W, strain WHI5, hits give low values 0.996 | S. cerevisiae deletion strains, locus YOR106W, strain vam3, hits give low values 0.983 | S. cerevisiae deletion strains, locus YOR136W, strain idh2, hits give low values 0.971 | S. cerevisiae deletion strains, locus YOR144C, strain elg1, hits give low values 0.988 | S. cerevisiae deletion strains, locus YOR184W, strain ser1, hits give low values 0.953 | S. cerevisiae deletion strains, locus YOR231W, strain MKK1, hits give low values 1 | S. cerevisiae deletion strains, locus YOR265W, strain rbl2, hits give low values 0.996 | S. cerevisiae deletion strains, locus YOR270C, strain vph1, hits give low values 0.974 | S. cerevisiae deletion strains, locus YOR290C, strain snf2, hits give low values 0.99 | S. cerevisiae deletion strains, locus YOR316C, strain cot1, hits give low values 0.985 | S. cerevisiae deletion strains, locus YPL051W, strain arl3, hits give low values 0.986 | S. cerevisiae deletion strains, locus YPL055C, strain LGE1, hits give low values 1.02 | S. cerevisiae deletion strains, locus YPL078C, strain atp4, hits give low values 0.995 | S. cerevisiae deletion strains, locus YPL106C, strain sse1, hits give low values 0.972 | S. cerevisiae deletion strains, locus YPL240C, strain hsp82, hits give low values 0.981 | S. cerevisiae deletion strains, locus YPL241C, strain CIN2, hits give low values 1.01 | S. cerevisiae deletion strains, locus YPL256C, strain CLN2, hits give low values 1.01 | S. cerevisiae deletion strains, locus YPR119W, strain clb2, hits give low values 0.988 | S. cerevisiae deletion strains, locus YPR141C, strain kar3, hits give low values 0.979 | S. cerevisiae deletion strains, locus YPR163C, strain tif3, hits give low values 0.975 | S. cerevisiae deletion strains, locus YPR167C, strain met16, hits give low values 1 | S. cerevisiae deletion strains, strain wtn01, hits give low values 0.998 | S. cerevisiae strains, strain wild type, hits give low values 0.998
